About 100 (7.1%) of roughly 1,400 compounds were called active. How the calls were made is not given here. These entries were drawn from the full list. Results with a measured potency or affinity are listed apart.

The experiment in a line: viability loss in Vero cells – cell-based, plate reader, cherry-pick samples, cytotoxicity control, dose response (AID 687020).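 Further: compounds incubated with cells for three days before luminescence read.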 Conditions: series mostly up to 19.5 µM.
For the compound `CCCNC(=O)C(Cc1ccc(I)cc1)NC(=O)c1ccc(C#N)cc1` (centres undefined), the outcome was inactive.

Consider `O=C(CN1CCN(Cc2ccccc2)CC1)NNC(=O)c1ccccc1`, for which the result was inactive.

Turning to `Cc1ccnc(NC(=O)C(Cc2ccccc2)NC(=O)c2ccccc2)c1` (centres undefined), the compound was classed as inactive.

As for `Cc1cn([C@H]2C[C@H](O)[C@@H](CNCc3ccc4ncccc4c3)O2)c(=O)[nH]c1=O`, the compound was called inactive.

`CCOc1ccc(N(CC(=O)Nc2cccc(C)c2)S(C)(=O)=O)cc1`: the call was inactive.

Consider `CCN(CC)S(=O)(=O)c1ccc(NC(=O)COC(=O)CNC(=O)C2CCCCC2)cc1`, for which the outcome was inactive.

In the case of `CCCc1cc(=O)oc2c(C)c(OCC(=O)N3C[C@H]4C[C@@H](C3)c3cccc(=O)n3C4)ccc12`, the result was inactive.

Regarding `Cc1c(C)c2c(OCC(=O)N3CCC(O)CC3)cc3c(c2oc1=O)CCC(C)(C)O3`, the outcome was inactive.

Regarding `C[C@@H]1CN([C@H](C)CO)C(=O)c2cc(NC(=O)Nc3ccc(C(F)(F)F)cc3)ccc2O[C@@H]1CN(C)Cc1ccccc1`, the compound was classed as inactive.

`COc1ccccc1N1CCN(C(=O)c2cc(S(=O)(=O)N3CCCCC3)ccc2C)CC1`: the call was inactive.

For `CC(C)(C)OC(=O)C(Cc1ccc(OC(C)(C)C)cc1)NC(=O)CNC(=O)OCc1ccccc1` (centres undefined), the compound was classed as inactive.

As to `O=C(Nc1ccn(CC(=O)N2CCN(c3ccccn3)CC2)c(=O)n1)OCc1ccccc1`, the result was inactive.

For the compound `Cc1cccc(NC(=O)c2cccc(S(=O)(=O)N(C)C3CCCCC3)c2)n1`, the result was inactive.

For `CCCC/C=C/c1cccc2nncn12`, the compound was called inactive.

Take `COc1cccc(-c2nc3nc(C)cc(C)n3c2NC2CCCC2)c1`: the compound was classed as inactive.

Consider `CCC(=O)Nc1cc(C(=O)OCc2ccc(C(=O)Oc3ccccc3)cc2)ccc1C`, for which the compound was classed as inactive.

On to `O=C([C@@H]1[C@@H](CO)[C@@H]2Cn3c(cccc3=O)[C@H]1N2C(=O)CC1CC1)N1CCCCC1`, for which the compound was called inactive.

Take `CCCCNC(=O)c1onc(CS(=O)(=O)c2ccccn2)c1C(=O)NCCCC`: the call was inactive.

`COc1ccc([C@H]2/C=C\CN(C(=O)c3ccc(C)cc3)[C@@H](C)C(=O)N2Cc2ccc(F)cc2)cc1`: the call was inactive.

In the case of `O=C(N[C@H](Cc1ccccc1)C(=O)NC1CCCCC1)[C@H]1O[C@@H](n2ccc(=O)[nH]c2=O)[C@H](O)[C@@H]1O`, the result was inactive.

On to `COC(=O)c1ccc2nc(C3CCCCC3)c(Cc3ccccc3OC)n2c1`, for which the outcome was inactive.

Turning to `COC(=O)c1ccc2nc(-c3ccc(C#N)cc3)c(Cc3cccc(F)c3)n2c1`, the call was inactive.

`CCN1CCN(CCc2nc3cc(NC(=O)COc4ccc(Cl)cc4)ccc3n2C)CC1`: the result was inactive.

Consider `CCN1C(=NCCc2c[nH]c3ccccc23)N[C@@H](c2ccccc2)[C@H](C(=O)OC)[C@H]1C`, for which the compound was called inactive.

For the compound `NCc1csc(NC(=O)Nc2cccc(Cl)c2)n1`, the compound was called inactive.

Take `COC(=O)[C@]12CCCCC=C1N(Cc1cccc3ccccc13)C(=O)[C@H](CC(=O)NCCC(C)C)C2`: the call was inactive.

Consider `COC(=O)[C@]12CCCCC=C1N(Cc1cccc3ccccc13)C(=O)[C@H](CC(=O)N1CCOCC1)C2`, for which the compound was called inactive.

As for `COc1ccc(S(=O)(=O)Nc2ccc3c(c2)C(=O)N([C@@H](C)CO)C[C@H](C)[C@H](CN(C)C(=O)Nc2ccc(C(F)(F)F)cc2)OCCCC[C@H](C)O3)cc1`, the outcome was inactive.

Consider `CC(NC(=O)CN1CCCC1)c1ccccc1` (centres undefined), for which the call was inactive.

With `Cc1cc(C)c2[nH]c(C(=O)Nc3ccc4c(c3)OCO4)cc2c1`, the result was inactive.

Take `Cc1cccc(OCCn2c(=O)n(C)c3ccccc32)c1`: the call was inactive.

In the case of `Cc1oc2cc3oc(=O)c(CCC(=O)NCCCn4ccnc4)c(C)c3cc2c1C`, the compound was classed as inactive.

Consider `Cc1c(C)c2cc(Cl)c(OCC(=O)NCCCN3CCCC3=O)cc2oc1=O`, for which the compound was called inactive.

In the case of `COc1ccc(CN(CCC(c2ccccc2)C2CCOC(C)(C)C2)C(C)=O)cc1` (centres undefined), the compound was called inactive.

Consider `Cc1ccc(C2(C)NC(=O)N(CC(=O)Nc3ccccc3C(=O)NC3CCCC3)C2=O)cc1` (centres undefined), for which the result was inactive.

Turning to `Cc1cccc(C(=O)NC2CCN(CC(=O)Nc3cccc(Cl)c3)CC2)c1`, the outcome was inactive.

For `O=S1(=O)CCOCCCN1Cc1ccccc1Br`, the outcome was inactive.

Regarding `CN1C(=O)c2cc(NC(=O)Cc3cccs3)ccc2OC[C@@H]2O[C@H](CC(=O)NCC3CCCCC3)CC[C@H]21`, the call was inactive.

Regarding `CC(=O)N1CC2(C1)[C@H](c1ccc(-c3ccc(C#N)cc3)cc1)[C@@H](CO)N2C(=O)C1CC1`, the compound was classed as inactive.

`CCCCN1C(Nc2ccccc2)=NC[C@@H]1Cc1ccccc1`: the compound was classed as inactive.

`O=C(Nc1ccccc1)c1ccccc1CSc1ccccc1`: the result was inactive.

Take `O=C(Cc1cccc(C(F)(F)F)c1)Nc1ccc(S(=O)(=O)N2CCCC2)cc1`: the outcome was inactive.

In the case of `O=S(=O)(c1cccc(C(F)(F)F)c1)N1CCN(CC(O)COCc2ccccc2)CC1` (centres undefined), the compound was called inactive.

Consider `CC1(C#N)c2ccccc2C(Br)=CN1C(=O)c1ccccc1` (centres undefined), for which the call was inactive.

With `COc1ccc(NC(=O)C2CCC(CNS(=O)(=O)c3cccs3)CC2)cc1OC` (centres undefined), the call was inactive.

As to `O=C1Nc2ccccc2SC1c1ccccc1` (centres undefined), the result was inactive.

`COc1ccc(-c2nc3ccc(C)cn3c2Cc2cccc(F)c2)cc1OC`: the call was inactive.

With `CC(=O)Nc1cccc(C(=O)OCC(=O)Nc2ccc(Cl)cn2)c1`, the compound was classed as inactive.

For `CC(=O)Nc1cccc(/C(C)=N/NC(=O)c2cccc(S(=O)(=O)N3CCCC3)c2)c1`, the compound was called inactive.

As to `O=C(C1CCOCC1)N1[C@H](CO)[C@@H](c2ccccc2)C12CN(Cc1cccnc1)C2`, the compound was classed as inactive.

Regarding `COC(=O)Cc1ccc(OC2(C)CCN(Cc3csc4ccccc34)C2)cc1` (centres undefined), the outcome was inactive.

Regarding `COc1ccc(Cc2nnc(NC(=O)c3ccccc3Cl)s2)cc1OC`, the compound was called inactive.

Consider `COC(=O)CCc1cccc(CCC(=O)OC)c1`, for which the result was inactive.

Regarding `C[C@@H](NC(=O)C[C@@H]1CC[C@H]2[C@@H](COC[C@H](O)CN2C(=O)Nc2ccccc2)O1)c1ccccc1`, the call was inactive.

On to `Cc1ccc(S(=O)(=O)NC(=O)C2(C)CCN2C(=O)c2ccc(C(F)(F)F)nc2C)cc1` (centres undefined), for which the call was inactive.

As to `Cc1ccc(-c2csc(NC(=O)c3ccc(S(=O)(=O)N4CCc5ccccc54)cc3)n2)cc1`, the result was inactive.

As to `O=S(=O)(c1cnc(Cl)c(Cl)c1)N1CCc2ccccc21`, the call was inactive.

As for `COc1ccc(CC(=O)OCC(=O)NCCNC(=O)COC(=O)Cc2ccc(OC)cc2)cc1`, the compound was called inactive.

Consider `COCCNC(=O)C[C@@H]1C[C@H]2c3cc(NC(=O)Nc4ccc(OC)cc4)ccc3O[C@H]2[C@@H](CO)O1`, for which the call was inactive.

For the origin of these results see PubChem BioAssay AID687020 (Broad Institute, 2013).
